# Test results taken from the supplement of paper PMC9694430.
# Legend:
# Test in all cases: thermal shift delta Tm vs DMSO control; higher = stronger stabilization (binding)
# Conditions in all cases: 12.5 µM; protein concentration 2 µM
# LOC_OS01G01410-cb001 = system: LOC_OS01G01410-cb001
# Summary of the method: (§1)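 Rice kinase domain constructs were expressed in E. coli, purified, and tested by differential scanning fluorimetry with compound added in DMSO. Each well of a 96-well plate held 19.5 μl of 2 μM kinase in 100 mM potassium phosphate pH 7.5, 150 mM NaCl, 10% glycerol and 5 × SYPRO Orange, and fluorescence was read from 25°C to 95°C at 0.05°C/s. The melting temperature shift is the mean of triplicates, taken against protein with DMSO alone after Boltzmann fitting.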
# LOC_OS01G02750-cb003 = system: LOC_OS01G02750-cb003
# Summary of the method: as §1
# LOC_OS01G10900-cb004 = system: LOC_OS01G10900-cb004
# Summary of the method: as §1
# LOC_OS01G13800-cb001 = system: LOC_OS01G13800-cb001
# Summary of the method: as §1
# LOC_OS01G14860-cb001 = system: LOC_OS01G14860-cb001
# Summary of the method: as §1
# LOC_OS01G21960-cb002 = system: LOC_OS01G21960-cb002
# Summary of the method: as §1
# LOC_OS01G39600-cb002 = system: LOC_OS01G39600-cb002
# Summary of the method: as §1
# LOC_OS01G48390-cb002 = system: LOC_OS01G48390-cb002
# Summary of the method: as §1
# LOC_OS01G51400-cb002 = system: LOC_OS01G51400-cb002
# Summary of the method: as §1
# LOC_OS01G52050-cb004 = system: T1, LOC_OS01G52050-cb004
# T1 sequence (whole entry): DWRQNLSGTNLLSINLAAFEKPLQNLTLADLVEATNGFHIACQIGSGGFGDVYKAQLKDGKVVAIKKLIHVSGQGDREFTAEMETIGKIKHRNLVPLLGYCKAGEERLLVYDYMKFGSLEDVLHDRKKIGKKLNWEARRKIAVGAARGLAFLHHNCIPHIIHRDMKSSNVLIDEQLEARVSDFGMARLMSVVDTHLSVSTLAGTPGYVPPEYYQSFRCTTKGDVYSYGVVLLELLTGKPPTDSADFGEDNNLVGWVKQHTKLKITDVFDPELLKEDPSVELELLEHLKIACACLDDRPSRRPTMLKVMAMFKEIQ
# Summary of the method: as §1
SMILES,thermal shift delta Tm (LOC_OS01G01410-cb001) [°C],thermal shift delta Tm (LOC_OS01G02750-cb003) [°C],thermal shift delta Tm (LOC_OS01G10900-cb004) [°C],thermal shift delta Tm (LOC_OS01G13800-cb001) [°C],thermal shift delta Tm (LOC_OS01G14860-cb001) [°C],thermal shift delta Tm (LOC_OS01G21960-cb002) [°C],thermal shift delta Tm (LOC_OS01G39600-cb002) [°C],thermal shift delta Tm (LOC_OS01G48390-cb002) [°C],thermal shift delta Tm (LOC_OS01G51400-cb002) [°C],thermal shift delta Tm (LOC_OS01G52050-cb004) [°C]
N#Cc1ccc2ncnc(NCCc3ccccc3)c2c1 [Senexin A],1.49,1.5,0.41,0.25,0.78,0.95,0.66,0.42,0.41,2.96
Cc1nc(N)sc1-c1ccnc(Nc2ccc(N3CCOCC3)cc2)n1,5.75,10.4,1.74,0.29,2.6,2.06,3.24,2.34,0.68,6.52
C=CC(=O)Nc1cccc(Nc2nc(Nc3ccc(OCCOC)cc3)ncc2F)c1,3.05,0.97,1.01,-0.85,3.77,2.29,-1.51,1.44,0.59,3.59
COc1cc(C(=O)N2CCC(N3CCN(C)CC3)CC2)ccc1Nc1ncc2c(n1)N(C)c1ccccc1C(=O)N2C,0.19,0.47,2.12,0.41,-0.08,-0.12,-0.15,0.42,-0.06,-0.4
O=c1cc(-c2cccc3c2Sc2ccccc2S3)oc(N2CCOCC2)c1,0.6,-5.37,1.94,0.13,2.44,0.44,0.29,2.17,-0.12,-0.44
O=C(Nc1cccc(C(F)(F)F)c1)c1cccc2cc(Oc3cc(CO)ncn3)ccc12,0.74,0.11,0.77,0.56,0.71,0.94,-0.03,0.4,0.1,0.38
CC(C)(C)c1nc(-c2cccc(NS(=O)(=O)c3c(F)cccc3F)c2F)c(-c2ccnc(N)n2)s1,1.54,0.76,0.26,0.08,8.58,1.84,-9.31,0.37,0.33,1.56
Cc1cc(C)c(/C=C2\C(=O)Nc3ccccc32)[nH]1 [Semaxanib (SU5416)],2.4,1.81,0.7,-0.49,0.24,1.45,0.58,1.2,0.58,1.59
"Cc1[nH]c(/C=C2\C(=O)Nc3ccccc32)c(C)c1CCC(=O)O [Orantinib (TSU-68, SU6668)]",4.79,1.43,0.18,0.08,1.9,2.76,6.8,1.34,0.2,3.61
CCc1cncnc1N1CCN(Cc2nc3ccc(C(F)(F)F)cc3[nH]2)CC1,0.68,1.15,0.36,0.07,0.3,0.83,-0.18,0.61,0.42,0.17
CC1(C)CNc2cc(NC(=O)c3cccnc3NCc3ccncc3)ccc21 [Motesanib Diphosphate (AMG-706)],1.13,0.81,0.63,0.38,0.51,0.76,-0.19,0.41,-0.07,-0.22
CCC(=O)Nc1cccc(Oc2nc(Nc3ccc(N4CCN(C)CC4)cc3OC)ncc2Cl)c1,0.36,1.2,0.23,-0.06,-0.01,0.7,-0.79,0.98,0.38,0.14
C=CC(=O)Nc1cccc(Nc2nc(Nc3ccc(NC4CN(CCF)C4)cc3OC)ncc2C(F)(F)F)c1,0.5,-0.47,0.12,-0.76,0.1,0.07,1.11,2.29,0.35,0.31
Cc1cn(-c2cc(NC(=O)c3ccc(C)c(Nc4nccc(-c5cccnc5)n4)c3)cc(C(F)(F)F)c2)cn1 [Nilotinib (AMN-107)],1.05,0.56,0.78,-0.11,0.32,0.28,0.67,0.45,0.48,-0.02
C[C@@H](Oc1ccc2[nH]nc(/C=C/c3cnn(CCO)c3)c2c1)c1c(Cl)cncc1Cl,5.27,7.14,7,-0.36,5.34,3.51,9.68,4.56,0.89,11.2
CC(C)[C@H](CO)Nc1nc(Nc2cccc(Cl)c2)c2ncn(C(C)C)c2n1 [Purvalanol A],1.58,3.04,0.07,-0.49,1.34,2.18,-0.08,2.56,0.45,5
COc1ccccc1-c1cc(Nc2cccc(CS(N)(=O)=O)c2)ncn1,0.57,1.83,-0.11,0.56,1.07,1.02,-0.27,0.79,0.36,0.9
COc1nccnc1NS(=O)(=O)c1ccc(NC(=O)/C=C/c2ccc([N+](=O)[O-])s2)cc1 [Necrosulfonamide],1.29,0.21,2.42,1.27,0.78,0.24,-1.55,0.84,-0.04,0.81
COc1cc2ncnc(Oc3cccc(NC(=O)Nc4cc(C(C)(C)C(F)(F)F)on4)c3)c2cc1OC,0.82,1.07,0.12,0.13,0.91,0.64,0.02,0.73,0.35,0.75
CC(C)NC(=O)COc1cccc(-c2nc(Nc3ccc4[nH]ncc4c3)c3ccccc3n2)c1,0.42,0.09,0.99,0.46,1.95,1.23,-0.3,0.33,-0.24,1.34

SMILES,thermal shift delta Tm (LOC_OS01G01410-cb001) [°C],thermal shift delta Tm (LOC_OS01G02750-cb003) [°C],thermal shift delta Tm (LOC_OS01G10900-cb004) [°C],thermal shift delta Tm (LOC_OS01G13800-cb001) [°C],thermal shift delta Tm (LOC_OS01G14860-cb001) [°C],thermal shift delta Tm (LOC_OS01G21960-cb002) [°C],thermal shift delta Tm (LOC_OS01G39600-cb002) [°C],thermal shift delta Tm (LOC_OS01G48390-cb002) [°C],thermal shift delta Tm (LOC_OS01G51400-cb002) [°C],thermal shift delta Tm (LOC_OS01G52050-cb004) [°C]
COc1ccc(-c2ccc3c(N4CCOCC4)nc(N4C[C@@H](C)O[C@@H](C)C4)nc3n2)cc1CO,0.64,0.68,0.83,-0.38,0.08,-0.07,-0.02,-0.04,-0.03,0.27
CN1CCN(c2ccc3nc(-c4c(N)c5c(F)cccc5[nH]c4=O)[nH]c3c2)CC1 [Dovitinib (TKI258) Lactate],5.96,2.78,4.81,1.06,2.06,3.87,4.79,3.22,1.02,6.95
CN(C[C@@H]1COCCO1)S(=O)(=O)Nc1ccc2ccc3ncc(-c4cnn(C)c4)cc3c(=O)c2c1,2.9,3.39,1.59,-0.75,0.52,1.85,2.41,0.37,0.29,10.3
CC(C)c1cnn2c(NCc3ccccc3-n3cccn3)nc(OC3CCCNC3)nc12 (stereo not given),0,1.24,0.29,0.99,0.39,1.47,-0.1,0.28,0.35,0.43
CC[C@@](C)(Nc1ccnc(-c2c[nH]c3ncccc23)n1)C(=O)NCC(F)(F)F [Decernotinib (VX-509)],0.58,1.32,-0.38,0.4,0.78,3.1,-0.05,1.08,0.22,0.18
CNC(=O)c1ccc(C)c(-n2c(C)cc(OCc3ccc(F)cc3F)c(Br)c2=O)c1,-0.05,0.1,0.26,0.31,-0.06,0.34,-0.13,0.65,0.44,0.41
C=CC(=O)N1CCN(CCCn2c(=O)c(-c3c(Cl)c(OC)cc(OC)c3Cl)cc3cnc(NC)nc32)CC1,0.19,0.26,0.4,-0.37,0.42,0.28,0.11,0.23,0.12,0.46
CN1CCN(S(=O)(=O)c2ccc(-c3cnc(N)c(C(=O)Nc4cccnc4)n3)cc2)CC1,4.52,1.3,0.3,0.58,7.62,1.87,0.71,0.96,-0.02,1.17
CCn1c(=O)c(-c2ccc(-c3cncs3)cc2Cl)cc2cnc(Nc3ccc(N4CCN(C)CC4)cc3)nc21,0.16,-0.15,0.42,0.34,0.12,0.22,-0.49,-0.5,0.02,-0.32
CCOc1cc(N2CCC(O)CC2)ccc1Nc1ncc2c(n1)N(C)c1ccccc1C(=O)N2C,0.48,0.5,0.7,-0.03,0.03,0.41,-0.54,0.04,0.06,-0.47
O=C(Nc1c[nH]nc1-c1nc2ccc(CN3CCOCC3)cc2[nH]1)NC1CC1,5.91,3.78,2.15,-0.38,8.12,3.45,6.02,2.89,0.42,7.67
COc1cc(OC)c(/C=C/S(=O)(=O)Cc2ccc(OC)c(NCC(=O)O)c2)c(OC)c1,0.51,1.22,0.58,0.83,0.27,0.96,-0.03,0.33,0.1,0.51
CC(C)Oc1ccc(-c2nn([C@@H](C)c3oc4ccc(F)cc4c(=O)c3-c3cccc(F)c3)c3ncnc(N)c23)cc1F,0.45,1.4,0.72,0.18,0.59,0.77,-0.2,1.45,0.32,0.73
CN1CCN(C2CCN(C(=O)Nc3cc(Oc4ccc(NC(=O)C5(C(=O)Nc6ccc(F)cc6)CC5)c(F)c4)ccn3)CC2)CC1 [Golvatinib (E7050)],-0.03,1.21,0.95,0.07,0.62,0.11,0.93,2.98,0.51,0.09
COc1ncc(-c2cc(-c3ncc(CN4C[C@@H](C)O[C@@H](C)C4)o3)c3cn[nH]c3c2)cc1NS(C)(=O)=O,0.55,3.05,-0.41,-0.09,-0.11,0.43,0.15,0.01,0.34,-0.19
COc1cc2ncnc(Nc3ccc(Cl)cc3F)c2cc1OC,0.69,0.81,0.27,0.26,0.32,0.85,1.07,0.9,0.46,0.58
Cc1cc(Nc2nc(N[C@@H](C)c3ncc(F)cn3)ncc2Cl)[nH]n1,4.53,2.77,0.35,-0.03,2.85,2.53,4.56,6.25,0.55,0.71
Cc1cccc(CC(=O)N2CCc3c2ccc(-c2cn(C)c4ncnc(N)c24)c3F)n1,1.17,6.31,2.32,-0.12,0.28,0.3,0.17,-0.13,0.48,1.35
N#CC(=C(/N)Sc1ccccc1N)/C(C#N)=C(\N)Sc1ccccc1N,1.35,1.84,-0.2,0.46,0.53,0.18,1.48,0.24,0.39,2.41
